# Measurements as given in paper PMC8384837, “Expanding the binding specificity for RNA recognition by a PUF domain”.
# Residue numbers refer to the chain shown, from its start.
# Columns and labels:
# Assay in all cases: yeast three-hybrid, YBZ-1, SC-Leu-His + 0.5 mM 3-AT, 4 days
# Conditions in all cases: tags: N-Gal4 AD-HA kept; label: inside an RPR1-promoter hybrid RNA with tandem MS2 sites; ssRNA
# PUM1 PUF domain R5-WHC = PUM1 PUF domain R5-WHC (Homo sapiens, UniProt Q14671 828-1176, C1007W;R1008H;Q1011C)
# In short: (§1)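 Repeat regions from input (SC-Leu) and selection (SC-Leu-His + 0.5 mM 3-AT) plates were PCR-amplified and Illumina-sequenced after four days of growth. The cells were strain YBZ-1 with a LexA–MS2 coat fusion and a HIS3 reporter, co-expressing Pumilio-1 PUF domain libraries and matching RNA elements from a centromeric plasmid. The interaction score is the log change in variant frequency from input to selection, taken in log2 with a pseudocount of 1 for absent variants.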
# PUM1 PUF domain R5-FHT = PUM1 PUF domain R5-FHT (Homo sapiens, UniProt Q14671 828-1176, C1007F;R1008H;Q1011T)
# In short: as §1
# PUM1 PUF domain R8-KFA = PUM1 PUF domain R8-KFA (Homo sapiens, UniProt Q14671 828-1176, N1122K;Y1123F;Q1126A)
# In short: as §1
# PUM1 PUF domain R7-RSR = PUM1 PUF domain R7-RSR (Homo sapiens, UniProt Q14671 828-1176, S1079R;N1080S;E1083R)
# In short: as §1
# PUM1 PUF domain R1-KVS = PUM1 PUF domain R1-KVS (Homo sapiens, UniProt Q14671 828-1176, S863K;R864V;Q867S)
# In short: as §1
# PUM1 PUF domain R1-YRR = PUM1 PUF domain R1-YRR (Homo sapiens, UniProt Q14671 828-1176, S863Y;Q867R)
# PUM1 PUF domain R1-YRR, sequence (Q14671 828-1176 S863Y/Q867R): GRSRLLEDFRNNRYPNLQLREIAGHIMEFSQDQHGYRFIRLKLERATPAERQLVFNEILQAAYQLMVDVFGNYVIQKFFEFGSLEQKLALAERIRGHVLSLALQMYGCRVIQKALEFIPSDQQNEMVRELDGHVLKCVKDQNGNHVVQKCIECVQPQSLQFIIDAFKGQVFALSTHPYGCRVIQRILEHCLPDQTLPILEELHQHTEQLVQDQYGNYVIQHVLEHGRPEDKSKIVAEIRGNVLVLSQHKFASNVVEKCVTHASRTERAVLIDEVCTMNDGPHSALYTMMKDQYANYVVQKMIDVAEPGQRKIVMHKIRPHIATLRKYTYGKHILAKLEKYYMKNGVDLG
# In short: as §1
# PUM1 PUF domain R3-LFT = PUM1 PUF domain R3-LFT (Homo sapiens, UniProt Q14671 828-1176, C935L;R936F;Q939T)
# In short: as §1
# PUM1 PUF domain R3-IFV = PUM1 PUF domain R3-IFV (Homo sapiens, UniProt Q14671 828-1176, C935I;R936F;Q939V)
# In short: as §1
# PUM1 PUF domain R3-RQG = PUM1 PUF domain R3-RQG (Homo sapiens, UniProt Q14671 828-1176, C935R;R936Q;Q939G)
# In short: as §1
# PUM1 PUF domain R5-LYG = PUM1 PUF domain R5-LYG (Homo sapiens, UniProt Q14671 828-1176, C1007L;R1008Y;Q1011G)
# In short: as §1
# PUM1 PUF domain R6-CWR = biological target: T1, PUM1 PUF domain R6-CWR (Homo sapiens, UniProt Q14671 828-1176, N1043C;Y1044W;Q1047R)
# T1 sequence: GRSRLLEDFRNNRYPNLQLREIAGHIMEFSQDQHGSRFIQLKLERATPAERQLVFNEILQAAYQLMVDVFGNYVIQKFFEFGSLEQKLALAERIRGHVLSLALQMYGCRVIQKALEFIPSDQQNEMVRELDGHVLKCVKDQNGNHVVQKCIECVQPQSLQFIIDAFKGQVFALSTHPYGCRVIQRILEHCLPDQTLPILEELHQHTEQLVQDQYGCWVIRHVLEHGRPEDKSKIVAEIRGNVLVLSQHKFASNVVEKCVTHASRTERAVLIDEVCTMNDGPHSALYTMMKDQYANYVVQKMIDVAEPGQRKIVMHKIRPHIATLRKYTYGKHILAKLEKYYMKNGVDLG
# In short: as §1
# PUM1 PUF domain R3-DHV = PUM1 PUF domain R3-DHV (Homo sapiens, UniProt Q14671 828-1176, C935D;R936H;Q939V)
# In short: as §1
# PUM1 PUF domain R6-KWR = biological target: T2, PUM1 PUF domain R6-KWR (Homo sapiens, UniProt Q14671 828-1176, N1043K;Y1044W;Q1047R)
# T2 sequence: T1 sequence with C216K
# In short: as §1
# PUM1 PUF domain R7-QRD = PUM1 PUF domain R7-QRD (Homo sapiens, UniProt Q14671 828-1176, S1079Q;N1080R;E1083D)
# In short: as §1
# PUM1 PUF domain R6-LWV = biological target: T3, PUM1 PUF domain R6-LWV (Homo sapiens, UniProt Q14671 828-1176, N1043L;Y1044W;Q1047V)
# T3 sequence: T1 sequence with C216L, R220V
# In short: as §1
# PUM1 PUF domain R3-GWI = PUM1 PUF domain R3-GWI (Homo sapiens, UniProt Q14671 828-1176, C935G;R936W;Q939I)
# In short: as §1
# PUM1 PUF domain R4-DYN = PUM1 PUF domain R4-DYN (Homo sapiens, UniProt Q14671 828-1176, N971D;H972Y;Q975N)
# In short: as §1
sequence,measurement,setting,value
GGCUAGAACUAGUGGAUCCCCCGGCGCCCGGCGGCUCGAGCCCGGGUAAGUGUCAAUAGUCUGCAUGCCGCCGGGCGCCAUGCCUGCAGGUCGACUCUAGAAAACAUG,binding signal,PUM1 PUF domain R5-WHC,3.6 log2 enrichment (interaction score)
same,binding signal,PUM1 PUF domain R5-FHT,2.81 log2 enrichment (interaction score)
GGCUAGAACUAGUGGAUCCCCCGGCGCCCGGCGGCUCGAGCCCGGGUAAGCGUAAAUAGUCUGCAUGCCGCCGGGCGCCAUGCCUGCAGGUCGACUCUAGAAAACAUG,binding signal,PUM1 PUF domain R8-KFA,6.97 log2 enrichment (interaction score)
GGCUAGAACUAGUGGAUCCCCCGGCGCCCGGCGGCUCGAGCCCGGGUAAGUCUAAAUAGUCUGCAUGCCGCCGGGCGCCAUGCCUGCAGGUCGACUCUAGAAAACAUG,binding signal,PUM1 PUF domain R7-RSR,3.42 log2 enrichment (interaction score)
GGCUAGAACUAGUGGAUCCCCCGGCGCCCGGCGGCUCGAGCCCGGGUAAGUGUAAAUUGUCUGCAUGCCGCCGGGCGCCAUGCCUGCAGGUCGACUCUAGAAAACAUG,binding signal,PUM1 PUF domain R1-KVS,4.64 log2 enrichment (interaction score)
same,binding signal,PUM1 PUF domain R1-YRR,8.31 log2 enrichment (interaction score)
GGCUAGAACUAGUGGAUCCCCCGGCGCCCGGCGGCUCGAGCCCGGGUAAGUGUAAUUAGUCUGCAUGCCGCCGGGCGCCAUGCCUGCAGGUCGACUCUAGAAAACAUG,binding signal,PUM1 PUF domain R3-LFT,5.16 log2 enrichment (interaction score)
same,binding signal,PUM1 PUF domain R3-IFV,4.5 log2 enrichment (interaction score)
same,binding signal,PUM1 PUF domain R3-RQG,4.14 log2 enrichment (interaction score)
GGCUAGAACUAGUGGAUCCCCCGGCGCCCGGCGGCUCGAGCCCGGGUAAGUGUAAAUAGUCUGCAUGCCGCCGGGCGCCAUGCCUGCAGGUCGACUCUAGAAAACAUG,binding signal,PUM1 PUF domain R8-KFA,4.75 log2 enrichment (interaction score)
same,binding signal,PUM1 PUF domain R5-LYG,3.46 log2 enrichment (interaction score)
same,binding signal,PUM1 PUF domain R6-CWR,5.42 log2 enrichment (interaction score)
same,binding signal,PUM1 PUF domain R3-IFV,4.8 log2 enrichment (interaction score)
same,binding signal,PUM1 PUF domain R3-DHV,4.2 log2 enrichment (interaction score)
same,binding signal,PUM1 PUF domain R6-KWR,6.69 log2 enrichment (interaction score)
same,binding signal,PUM1 PUF domain R7-QRD,2.72 log2 enrichment (interaction score)
same,binding signal,PUM1 PUF domain R6-LWV,3.67 log2 enrichment (interaction score)
same,binding signal,PUM1 PUF domain R3-GWI,2.68 log2 enrichment (interaction score)
GGCUAGAACUAGUGGAUCCCCCGGCGCCCGGCGGCUCGAGCCCGGGUAAGUGUAUAUAGUCUGCAUGCCGCCGGGCGCCAUGCCUGCAGGUCGACUCUAGAAAACAUG,binding signal,PUM1 PUF domain R4-DYN,5.22 log2 enrichment (interaction score)
